ARNT TACC3 PPI – disrupts binding between human ARNT and TACC3 | Q9Y6A5 | inhibition, % at 9.99 µM | AlphaScreen His-ARNT PAS-B/GST-TACC3 binding, luminescence; TACC3 fragment carries E629A point mutation | AID 623870 | 0.66% of 390,000 active;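 active = mean inhibition of replicates at least 50% and at least half of replicates each reaching 50%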
DAGLB inh – blocks human DAGLB lipase activity | AID 504411 | 0.059% of 340,000 active | inhibition, % at 5.17 µM | HEK293T DAGLB membrane lysate, EnzChek fluorogenic substrate | Q8NCG7; in the data active = inhibition above about 34%
Target sequence (Q8NCG7 whole entry, looked up): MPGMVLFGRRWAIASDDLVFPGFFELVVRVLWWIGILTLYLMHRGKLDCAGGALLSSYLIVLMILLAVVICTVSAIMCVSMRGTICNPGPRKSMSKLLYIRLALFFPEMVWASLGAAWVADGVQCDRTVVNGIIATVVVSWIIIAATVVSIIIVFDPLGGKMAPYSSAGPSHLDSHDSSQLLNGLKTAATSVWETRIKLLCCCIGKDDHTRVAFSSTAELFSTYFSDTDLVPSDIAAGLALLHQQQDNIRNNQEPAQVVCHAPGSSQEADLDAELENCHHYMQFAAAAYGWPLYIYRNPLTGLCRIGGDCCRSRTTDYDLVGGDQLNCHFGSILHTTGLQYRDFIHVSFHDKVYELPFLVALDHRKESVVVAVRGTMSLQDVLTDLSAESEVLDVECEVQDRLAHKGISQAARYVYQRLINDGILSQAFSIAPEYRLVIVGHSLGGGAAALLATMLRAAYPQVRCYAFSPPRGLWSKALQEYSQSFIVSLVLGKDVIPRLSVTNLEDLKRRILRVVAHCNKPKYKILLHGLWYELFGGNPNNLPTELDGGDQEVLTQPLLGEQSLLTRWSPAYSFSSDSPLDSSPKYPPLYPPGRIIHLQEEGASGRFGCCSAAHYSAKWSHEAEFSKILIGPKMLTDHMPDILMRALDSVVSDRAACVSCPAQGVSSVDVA
NadD inh – blocks S. aureus nicotinate mononucleotide adenylyltransferase | purified NadD enzyme, colorimetric absorbance read-out | inhibition, % at 20 µM | 0.78% of 360,000 active; in the data active = inhibition above about 26%
HGIII-sPLA2 inh – Blocks human group III sPLA2 activity; Q9NZ20; QFRET BODIPY PC-A2 liposome hydrolysis, fluorescence; inhibition, % at 12.2 µM; 0.56% of 370,000 active;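 active = inhibition above mean plus 3 SD of compounds lying within the high and low control bounds, cut at about 19% in these data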
Neddylation inh – cullin neddylation inhibition. 0.58% of 360,000 active. inhibition, % at 25 µM. TR-FRET cullin neddylation, biochemical. AID 651699. P61081+Q13564; in the data active = inhibition above about 36%
Neddyl conf – confirmation of human cullin neddylation inhibitors; 13% of 1,800 active; calls only at 25 µM; TR-FRET cullin neddylation biochemical assay; AID 652217; shares compounds with Neddylation inh; in the data active = inhibition above about 40%;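 also: neddylation substrate is the cullin 1 ring ligase complex with SKP2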
Numbers stand for hits; . = inactive; / = not tested or not shown; + = active, no number. Shown are actives, neighbours in structure and some others; about 2% of the full set was active somewhere.

SMILES | ARNT TACC3 PPI | DAGLB inh | NadD inh | HGIII-sPLA2 inh | Neddylation inh | Neddyl conf
c1ccc(-c2cn(C[C@H]3CC[C@@H]([C@@H]4CC[C@H](Cn5cc(-c6ccccc6)nn5)O4)O3)nn2)cc1 | . | . | . | . | . | /
CC(=O)Nc1ccc(S(=O)(=O)Nc2ccc(Cl)nn2)cc1 | . | . | . | . | . | /
O=C(C1CCN(S(=O)(=O)c2cccc3cccnc23)CC1)N1CCN(Cc2ccccc2)CC1 | . | . | . | . | . | /
COc1ccc(NC(=O)c2oc3ccccc3c2NC(=O)c2ccc3c(c2)OCO3)cc1 | . | . | . | . | 42 | .
COc1ccc(C2=NN(C(=O)CCC(=O)O)C(c3ccccc3)C2)cc1 (configuration not stated) | . | . | . | . | . | /
O=C1Nc2ccc(S(=O)(=O)N3CCCC3)c3cccc1c23 | . | . | . | . | 40.1 | .
O=C(C[C@H]1CC[C@@H](NC(=O)Cc2ccccn2)[C@H](CO)O1)NCCCN1CCOCC1 | . | / | / | / | / | /
CNC(=O)c1ccc(Nc2nnc(-c3ccc(C)c(S(=O)(=O)NCC4CCCO4)c3)c3ccccc23)cc1 (configuration not stated) | . | . | . | . | 40 | .
Cc1noc(C)c1S(=O)(=O)Nc1ccc2c(c1)CC(=O)N([C@@H](C)CO)C[C@@H](C)[C@H](CN(C)C(=O)Nc1ccc3c(c1)OCO3)O2 | . | / | / | / | / | /
O=C(Nc1nnc(C2=COCCO2)o1)c1ccc(S(=O)(=O)N2CCCC2)cc1 | . | . | . | . | . | /
COc1ccc(-c2cc3ccc(OCC(N)=O)cc3oc2=O)cc1OC | . | . | . | . | 42 | .
C[C@H](CO)N1C[C@H](C)[C@H](CN(C)Cc2ccccn2)Oc2ncc(C3=CCCCC3)cc2C1=O | . | / | / | / | / | /
CCS(=O)(=O)NCC[C@@H]1CC[C@@H](NS(=O)(=O)c2cccc(F)c2)[C@H](CO)O1 | . | / | / | / | / | /
COc1ccccc1NC(=O)N[C@@H]1CC[C@@H](CC(=O)N2CCC(Cc3ccccc3)CC2)O[C@@H]1CO | . | / | / | / | / | /
COc1ccc(S(=O)(=O)Nc2ccc3c(c2)C(=O)N([C@H](C)CO)C[C@@H](C)[C@H](CN(C)C(=O)Nc2ccc(F)cc2)OCCCC[C@@H](C)O3)cc1 | . | / | / | / | / | /
Nc1cccc(-c2ccc(CO)o2)c1 | . | . | . | . | 42 | .
CC(C)CC#Cc1cnc2c(c1)C(=O)N([C@@H](C)CO)C[C@@H](C)[C@H](CN(C)Cc1ccccc1F)O2 | . | / | / | / | / | /
C[C@H](CO)N1C[C@H](C)[C@H](CN(C)C(=O)C2CCCCC2)Oc2ncc(C#Cc3ccccc3F)cc2C1=O | . | / | / | / | / | /
COc1ccc(C(=O)c2ccc(Cl)cc2)c2ccccc12 | . | . | . | . | . | /
CCOc1ccc(NC(=O)Nc2cnccn2)cc1 | . | . | . | . | . | /
Clc1ccc(-c2nc3cnccn3c2Nc2ccc3c(c2)OCO3)cc1 | . | . | . | . | 40.6 | .
O=C(COC(=O)c1cc(-c2cccs2)nc2ccccc12)NC1CCS(=O)(=O)C1 (configuration not stated) | 49 | . | . | . | / | /
CC(=O)Nc1cccc2c1C(=O)NC2=O | . | . | . | . | 46 | +
COc1cccc(/C=C/C(=O)OCC(=O)NCc2ccco2)c1 | . | . | . | . | 49 | .
CC(C)(C)c1ccc(NC(=O)C2CCCN(c3cnccn3)C2)cc1 (configuration not stated) | . | . | . | . | 41 | .
SMILES | ARNT TACC3 PPI | DAGLB inh | NadD inh | HGIII-sPLA2 inh | Neddylation inh | Neddyl conf
Nc1c2c(=O)oc(-c3ccccc3)cc2nn1-c1ccccc1 | . | . | . | . | 50 | +
COc1ccc(C2c3[nH]c4ccccc4c3CCN2Cc2ccoc2)c(F)c1 (configuration not stated) | . | . | . | . | 41.4 | .
N=C1CCC(=N)c2c1c(O)c1ccccc1c2O | 51 | . | . | / | . | /
O=c1[nH]cnc2sc3c(c12)CCN(Cc1ccccc1)C3 | / | . | . | . | 40 | .
CC1=CC(c2ccc(Cl)cc2)n2ncnc2N1 (configuration not stated) | . | . | . | . | 39.3 | .
C(=NOCc1ccccc1)c1ccncc1 | . | . | . | . | . | /
CN(C)c1ccc2c(=O)c3ccccc3oc2n1 | / | / | . | . | 40 | .
Nn1c(SCc2ccccn2)nncc1=O | 56 | . | . | . | . | /
O=c1c(C=NCCCO)c(-c2ccccc2)[nH]n1-c1nc2ccccc2s1 | . | . | . | . | . | /
